Source: PubChem BioAssay (NCATS)
Records with an inconclusive call do not appear. Active and inactive are the calls of the source. The call rests on the fitted dose curve; in most records, active means well fitted curve in the direction sought with a large enough effect; inconclusive means small, poorly fitted or top-dose-only effect, or another doubt; inactive means no such curve, though single readings can be large; an effect the other way counts as inactive or inconclusive.

Tests used:
NIH3T3 = assay: Cytotoxic Profiling of Annotated Libraries Using Quantitative High-Throughput Screening (AID 1296008); details: Five cell lines viability, CellTiter-Glo ATP luminescence, 48-72 h; stronger effect = lower value; further: nearly all actives have a fitted effect of over 60% in size
In short: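 Cytotoxicity was measured as CellTiter-Glo ATP luminescence, read after 10 min at room temperature. Compound treatment of the cells lasted 48 or 72 hr at 37 degrees Celsius in a qHTS format.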

HACAT = assay: qHTS assay to identify novel small-molecules to repurpose for Merkel cell carcinoma treatment (AID 1296009); details: MCC and control cell lines, CellTiter-Glo viability, 72 h; at 44.8 µM (top of the series) unless noted; further: nearly all actives have a fitted effect of over 60% in size
In short: (§1)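 72 hr, 37 degree celsius; NPC 8-pt / MIPE 11-pt dose response; compound pinned in DMSO; CellTiter-Glo, 10 min RT, luminescence; normalized to no-cell and DMSO controls.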

MCC-13 = assay: as above; details: MCC and control cell lines, CellTiter-Glo viability, 72 h; series mostly up to 46 µM
In short: as §1

MCC-26 = assay: as above; details: MCC and control cell lines, CellTiter-Glo viability, 72 h; series mostly up to 46 µM
In short: as §1

MKL-1 = assay: as above; details: MCC and control cell lines, CellTiter-Glo viability, 72 h; series mostly up to 46 µM
In short: as §1

MKL-2 = assay: as above; details: MCC and control cell lines, CellTiter-Glo viability, 72 h; series mostly up to 46 µM
In short: as §1

UISO = assay: as above; details: MCC and control cell lines, CellTiter-Glo viability, 72 h; series mostly up to 46 µM
In short: as §1

WaGa = assay: as above; details: MCC and control cell lines, CellTiter-Glo viability, 72 h; series mostly up to 46 µM
In short: as §1

C33A = assay: Primary qHTS to identify gynecologic anti-cancer compounds using libraries of approved drugs and bioactive compounds (AID 1345084); details: Gynecologic cancer cell panel viability, ATPlite luminescence, 48 h; series mostly up to 57.5 µM; further: nearly all actives have a fitted effect of over 55% in size
In short: (§2)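 In this quantitative HTS, cell killing is estimated from loss of ATP-dependent luciferase light. Cells see five compound concentrations over a 48 h exposure.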

CAOV3 = assay: as above; details: Gynecologic cancer cell panel viability, ATPlite luminescence, 48 h; series mostly up to 57.5 µM
In short: as §2

CASKI = assay: as above; details: Gynecologic cancer cell panel viability, ATPlite luminescence, 48 h; series mostly up to 57.5 µM
In short: as §2

Es-2 = assay: as above; details: Gynecologic cancer cell panel viability, ATPlite luminescence, 48 h; series mostly up to 57.5 µM
In short: as §2

HeLa = assay: as above; details: Gynecologic cancer cell panel viability, ATPlite luminescence, 48 h; series mostly up to 57.5 µM
In short: as §2

Hek293T = assay: as above; details: Gynecologic cancer cell panel viability, ATPlite luminescence, 48 h, control line for the selectivity index; series mostly up to 57.5 µM
In short: as §2

JEG-3 = assay: as above; details: Gynecologic cancer cell panel viability, ATPlite luminescence, 48 h; series mostly up to 57.5 µM
In short: as §2

OV90 = assay: as above; details: Gynecologic cancer cell panel viability, ATPlite luminescence, 48 h; series mostly up to 57.5 µM
In short: as §2

PA-1 = assay: as above; details: Gynecologic cancer cell panel viability, ATPlite luminescence, 48 h; series mostly up to 57.5 µM
In short: as §2

SKOV3 = assay: as above; details: Gynecologic cancer cell panel viability, ATPlite luminescence, 48 h; series mostly up to 57.5 µM
In short: as §2
On the % scale 0 is the no-effect control and ±100 the full control effect.

O=C(Cn1ccnc1[N+](=O)[O-])NCc1ccccc1
inactive: max response (NIH3T3) 3.14% | outcome (HACAT) | outcome (MCC-13) | outcome (MCC-26) | outcome (MKL-1) | outcome (MKL-2) | outcome (UISO) | outcome (WaGa) | outcome (C33A) | outcome (CAOV3) | outcome (CASKI) | outcome (Es-2) | outcome (HeLa) | outcome (Hek293T) | outcome (JEG-3) | Potency (OV90) | outcome (PA-1) | outcome (SKOV3)

CCN1CC(CCN2CCOCC2)C(c2ccccc2)(c2ccccc2)C1=O (centres undefined)
inactive: max response (NIH3T3) 2.99% | outcome (HACAT) | outcome (MCC-13) | outcome (MCC-26) | outcome (MKL-1) | outcome (MKL-2) | outcome (UISO) | outcome (WaGa) | outcome (C33A) | outcome (CAOV3) | outcome (CASKI) | outcome (Es-2) | outcome (HeLa) | outcome (Hek293T) | outcome (JEG-3) | Potency (OV90) | outcome (PA-1)

CCOC(=O)c1cccnc1
inactive: max response (NIH3T3) 2.73% | outcome (HACAT) | outcome (MCC-13) | outcome (MCC-26) | outcome (MKL-1) | outcome (MKL-2) | outcome (UISO) | outcome (WaGa) | outcome (C33A) | outcome (CAOV3) | outcome (CASKI) | outcome (Es-2) | outcome (HeLa) | outcome (Hek293T) | outcome (JEG-3) | Potency (OV90) | outcome (PA-1) | outcome (SKOV3)

NC(N)=NCCN1CCCCCCC1
inactive: max response (NIH3T3) 4.36% | outcome (HACAT) inactive [at 0.588 µM] | activity change, negative = cytotoxicity (MCC-13) 12.6% [at 0.597 µM] | activity change, negative = cytotoxicity (MCC-26) 12.5% [at 0.597 µM] | activity change, negative = cytotoxicity (MKL-1) 13.2% [at 0.597 µM] | activity change, negative = cytotoxicity (MKL-2) 3.8% [at 0.597 µM] | activity change, negative = cytotoxicity (UISO) 18% [at 0.597 µM] | activity change, negative = cytotoxicity (WaGa) 12.9% [at 0.597 µM] | activity change, negative = cytotoxicity (C33A) 9.99% [at 0.462 µM] | activity change, negative = cytotoxicity (CAOV3) -2.11% [at 0.462 µM] | activity change, negative = cytotoxicity (CASKI) -2.55% [at 0.462 µM] | activity change, negative = cytotoxicity (Es-2) -4.19% [at 0.462 µM] | activity change, negative = cytotoxicity (HeLa) 0.1% [at 0.462 µM] | activity change, negative = cytotoxicity (Hek293T) -4.03% [at 0.462 µM] | activity change, negative = cytotoxicity (JEG-3) -3.39% [at 0.462 µM] | activity change, negative = cytotoxicity (OV90) -3.97% [at 0.462 µM] | activity change, negative = cytotoxicity (PA-1) 8.5% [at 0.462 µM] | activity change, negative = cytotoxicity (SKOV3) 6.07% [at 0.462 µM]

O=C(O)CCC(=O)O
inactive: max response (NIH3T3) -0.925% | outcome (HACAT) | outcome (MCC-13) | outcome (MCC-26) | outcome (MKL-1) | outcome (MKL-2) | outcome (UISO) | outcome (WaGa) | outcome (C33A) | outcome (CASKI) | outcome (Es-2) | outcome (HeLa) | outcome (Hek293T) | outcome (JEG-3) | Potency (OV90) | outcome (PA-1) | outcome (SKOV3)

O=C1c2ccccc2C(=O)C1c1ccc(Br)cc1
inactive: max response (NIH3T3) -1.29% | outcome (HACAT) | outcome (MCC-13) | outcome (MCC-26) | outcome (MKL-1) | outcome (MKL-2) | outcome (UISO) | outcome (WaGa) | outcome (C33A) | outcome (CAOV3) | outcome (CASKI) | outcome (Es-2) | outcome (HeLa) | outcome (Hek293T) | outcome (JEG-3) | Potency (OV90) | outcome (PA-1) | outcome (SKOV3)

Nc1c2c(nc3c1CCC3)CCCC2
inactive: max response (NIH3T3) 0.339% | outcome (HACAT) | outcome (MCC-13) | outcome (MCC-26) | outcome (MKL-1) | outcome (MKL-2) | outcome (UISO) | outcome (WaGa) | outcome (C33A) | outcome (CAOV3) | outcome (CASKI) | outcome (Es-2) | outcome (HeLa) | outcome (Hek293T) | outcome (JEG-3) | Potency (OV90) | outcome (PA-1) | outcome (SKOV3)

O=C(/C=C/c1ccccc1)OCc1ccccc1
inactive: max response (NIH3T3) -4.12% | outcome (HACAT) | outcome (MCC-13) | outcome (MCC-26) | outcome (MKL-1) | outcome (MKL-2) | outcome (UISO) | outcome (WaGa) | outcome (C33A) | outcome (CASKI) | outcome (Es-2) | outcome (HeLa) | outcome (Hek293T) | outcome (JEG-3) | Potency (OV90) | outcome (PA-1) | outcome (SKOV3)

CNc1c2c(nn1C)CCCC2
inactive: max response (NIH3T3) 4.21% | outcome (HACAT) | outcome (MCC-13) | outcome (MCC-26) | outcome (MKL-1) | outcome (MKL-2) | outcome (UISO) | outcome (WaGa) | outcome (C33A) | outcome (CAOV3) | outcome (CASKI) | outcome (Es-2) | outcome (HeLa) | outcome (Hek293T) | outcome (JEG-3) | Potency (OV90) | outcome (PA-1) | outcome (SKOV3)

O=c1[nH]c(=O)c2ccccc2o1
inactive: max response (NIH3T3) -16.8% | outcome (HACAT) | outcome (MCC-13) | outcome (MCC-26) | outcome (MKL-1) | outcome (MKL-2) | outcome (UISO) | outcome (WaGa) | outcome (C33A) | outcome (CAOV3) | outcome (CASKI) | outcome (Es-2) | outcome (HeLa) | outcome (Hek293T) | outcome (JEG-3) | Potency (OV90) | outcome (PA-1) | outcome (SKOV3)

CN(C/C=C/C#CC(C)(C)C)Cc1cccc2ccccc12
inactive: max response (NIH3T3) 2.57% | outcome (HACAT) | outcome (MCC-13) | outcome (MCC-26) | outcome (MKL-1) | outcome (MKL-2) | outcome (UISO) | outcome (WaGa) | outcome (C33A) | outcome (CAOV3) | outcome (CASKI) | outcome (Es-2) | outcome (HeLa) | outcome (Hek293T) | outcome (JEG-3) | Potency (OV90) | outcome (PA-1) | outcome (SKOV3)

C[C@@H](c1ncncc1F)C(O)(Cn1cncn1)c1ccc(F)cc1F (some centres undefined)
inactive: max response (NIH3T3) -3.08% | outcome (HACAT) | outcome (MCC-13) | outcome (MCC-26) | outcome (MKL-1) | outcome (MKL-2) | outcome (UISO) | outcome (WaGa) | outcome (C33A) | outcome (CASKI) | outcome (Es-2) | outcome (HeLa) | outcome (Hek293T) | outcome (JEG-3) | outcome (PA-1) | outcome (SKOV3)

NCC1CCC(C(=O)Oc2ccc(CCC(=O)O)cc2)CC1 (centres undefined)
inactive: max response (NIH3T3) -0.473% | outcome (HACAT) | outcome (MCC-13) | outcome (MCC-26) | outcome (MKL-1) | outcome (MKL-2) | outcome (UISO) | outcome (WaGa) | outcome (C33A) | outcome (CAOV3) | outcome (CASKI) | outcome (Es-2) | outcome (HeLa) | outcome (Hek293T) | outcome (JEG-3) | Potency (OV90) | outcome (PA-1) | outcome (SKOV3)

Cc1ccc(C(C)C)c(O)c1
inactive: max response (NIH3T3) 0.329% | outcome (HACAT) | outcome (MCC-13) | outcome (MCC-26) | outcome (MKL-1) | outcome (MKL-2) | outcome (UISO) | outcome (WaGa) | outcome (C33A) | outcome (CASKI) | outcome (Es-2) | outcome (HeLa) | outcome (Hek293T) | outcome (JEG-3) | Potency (OV90) | outcome (PA-1) | outcome (SKOV3)

Cc1cc(C)c(NC(=O)CN(CC(=O)O)CC(=O)O)c(C)c1Br
inactive: max response (NIH3T3) -1.07% | outcome (HACAT) | outcome (MCC-13) | outcome (MCC-26) | outcome (MKL-1) | outcome (MKL-2) | outcome (UISO) | outcome (WaGa) | outcome (C33A) | outcome (CAOV3) | outcome (CASKI) | outcome (Es-2) | outcome (HeLa) | outcome (Hek293T) | outcome (JEG-3) | Potency (OV90) | outcome (PA-1) | outcome (SKOV3)
